From PubChem
M18AAP inhibitor – PfM18AAP enzyme inhibition | recombinant PfM18AAP, H-Glu-NHMec fluorogenic cleavage | inhibition, % at 7.35 µM | 290,000 compounds, 1.2% hits | AID 1822;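 active means inhibition above the campaign mean inhibition over all tested compounds plus 3 SD, cut at about 28% in these data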;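 further: 0% = plate median of test compound wells and 100% = 2 mM ZnCl2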
PfGluPho inh – PfG6PD (Plasmodium falciparum) enzyme inhibition | 350,000 compounds, 0.78% hits | inhibition, % at 20 µM | PfGluPho enzyme, NADPH resazurin-diaphorase fluorescence | AID 504690;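 active means inhibition reaching at least a set limit at 20 µM in the primary screen, cut at about 59% in these data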;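 further: 0% = DMSO wells with substrate and 100% = DMSO wells lacking glucose-6-phosphate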
PHOSPHO1 block – blocks human PHOSPHO1 phosphatase activity; Q8TCT1; recombinant PHOSPHO1, absorbance phosphatase assay; inhibition, % at 13.3 µM; 290,000 compounds, 1.1% hits; AID 1565; in the data active means inhibition above about 60%
Target sequence (Q8TCT1 whole entry, looked up): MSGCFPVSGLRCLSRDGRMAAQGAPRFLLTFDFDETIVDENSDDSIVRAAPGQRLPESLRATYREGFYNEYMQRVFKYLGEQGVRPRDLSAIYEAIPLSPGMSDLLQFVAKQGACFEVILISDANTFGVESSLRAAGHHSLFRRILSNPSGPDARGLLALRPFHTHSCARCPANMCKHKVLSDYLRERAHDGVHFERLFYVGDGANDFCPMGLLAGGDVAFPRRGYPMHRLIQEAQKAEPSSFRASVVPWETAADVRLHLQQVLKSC
H9c2 protect – modulators protecting cardiomyocytes from myocardial damage; H9c2 cardiomyocytes, H2O2 injury protection, ATPLite, 2 h; protection from H2O2 cell death, % at 20 µM; 360,000 compounds, 0.63% hits; AID 588492;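 active means compounds giving at least 50% protection of heart cells from peroxide-induced death in the single-dose screen, raw or plate-pattern-corrected value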;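 further: 0% = DMSO wells with peroxide and 100% = DMSO wells without peroxide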
ALR inh – blocks human ALR sulfhydryl oxidase activity; P55789; purified ALR, DTT oxidation, H2O2 HRP-luminol luminescence; inhibition, % (test concentration not listed); 290,000 compounds, 3.8% hits; AID 485317;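 active means mean replicate inhibition above about 79%, with every replicate also reaching it, limit read from the data; inconclusive means only one of the two criteria met; inactive means mean below limit and not every replicate reaching it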
Target sequence (P55789 whole entry, looked up): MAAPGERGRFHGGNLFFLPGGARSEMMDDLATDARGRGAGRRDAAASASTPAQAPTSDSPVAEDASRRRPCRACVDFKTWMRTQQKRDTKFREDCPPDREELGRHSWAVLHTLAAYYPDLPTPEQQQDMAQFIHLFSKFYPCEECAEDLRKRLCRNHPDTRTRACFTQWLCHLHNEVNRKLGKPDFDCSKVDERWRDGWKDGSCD
Starred values were filed as active, the others as inactive. A selection: hits, their analogues and other compounds. The true share with any hit is near 5.6%.

Screening COc1cc(NC(=O)c2csc(-c3ccncc3)n2)cc(C(=O)Nc2cccc(C(F)(F)F)c2)c1 returned PfGluPho inh 18.8, PHOSPHO1 block 35.3, H9c2 protect 59.4* and ALR inh 3.4.
Screening Cc1cccc(C)c1Cn1c(C)c(C(=O)NCc2ccc([N+](=O)[O-])cc2)sc1=O returned H9c2 protect -1.8.
CC(=O)Nc1ccc(Nc2nc3ccccc3nc2NS(=O)(=O)c2ccc(Cl)c([N+](=O)[O-])c2)cc1 was read as PfGluPho inh -16.8 and H9c2 protect -1.6.
Cc1cc(=O)[nH]c(N/N=C/c2ccc(Cl)cc2Cl)n1 was read as M18AAP inhibitor -1.3, PfGluPho inh -4.5, PHOSPHO1 block 29.2, H9c2 protect 4.7 and ALR inh -6.4.
For COc1ccc(/C=N\NC(=O)c2c(C)nc3ccc(Br)cn23)cc1 the results were M18AAP inhibitor -2.5, PfGluPho inh -13.7, PHOSPHO1 block 4.5, H9c2 protect 59.9* and ALR inh -16.6.
Screening Cc1ccc(S(=O)(=O)Nc2nc(C)cc(NCCN)n2)cc1 returned M18AAP inhibitor 3.8, PfGluPho inh -13.3, PHOSPHO1 block -22.6, H9c2 protect 5.5 and ALR inh -2.7.
CCN(c1ccccc1)S(=O)(=O)c1cccc(C(=O)NCC(c2ccc(F)cc2)N2CCOCC2)c1 (stereo not given) was read as PfGluPho inh 11.0 and H9c2 protect 4.3.
`CC(C)OCCCn1c(=NC(=O)c2ccncc2)c(C#N)cc2c(=O)n3ccccc3nc21` gave M18AAP inhibitor -2.2, PfGluPho inh -7.9, PHOSPHO1 block 97.5*, H9c2 protect 1.6 and ALR inh 97.3*.
`Oc1ccc(/C=C/c2ccnc3ccccc23)cc1` gave M18AAP inhibitor 18.8, PfGluPho inh 0.7, PHOSPHO1 block -10.6, H9c2 protect -8.5 and ALR inh 13.1.
Screening COc1ccc(/C=C\C(=O)c2c(O)ccc3c(C)cc(=O)oc23)cc1 returned M18AAP inhibitor 3.6, PfGluPho inh -0.8, PHOSPHO1 block 5.5, H9c2 protect 30.6 and ALR inh 97.2*.
For CCOc1c(C=C(C#N)C#N)c2ccccc2n1CC the results were M18AAP inhibitor -3.8, PfGluPho inh 4.0, PHOSPHO1 block 0.6, H9c2 protect -2.5 and ALR inh 99.1*.
Screening Cc1ccc(S(=O)(=O)c2ccc([N+](=O)[O-])o2)cc1 returned PfGluPho inh 48.9 and H9c2 protect -17.2.
CCOc1cccc(C(=O)N/N=C/c2coc3ccccc3c2=O)c1 was read as M18AAP inhibitor -6.7, PfGluPho inh -5.6, PHOSPHO1 block 19.2, H9c2 protect -3.2 and ALR inh 27.4.
Screening O=C(NNC(=O)c1ccc([N+](=O)[O-])cc1)c1ccc(Br)cc1 returned M18AAP inhibitor -3.0, PfGluPho inh -9.8, PHOSPHO1 block 28.4, H9c2 protect -1.8 and ALR inh 8.4.
Cc1ccc(C(=O)Nc2ccc(N3CCN(C(=O)c4cccs4)CC3)cc2)c(Cl)c1 was read as M18AAP inhibitor -8.9, PfGluPho inh 5.7, PHOSPHO1 block 0.1, H9c2 protect 1.9 and ALR inh 2.1.
`CCN(CCCNC(=O)CCCN1C(=O)COc2ccc(C)cc21)c1cccc(C)c1` gave M18AAP inhibitor 2.3, PfGluPho inh -4.3, PHOSPHO1 block 23.5, H9c2 protect 2.9 and ALR inh 98.1*.
Screening Cc1ccc(NC(=O)CN(C2=NC3CS(=O)(=O)CC3S2)c2ccccc2)cc1 (stereo not given) returned H9c2 protect 29.6.
For CC(=O)CSc1nc2ccccc2o1 the results were M18AAP inhibitor -3.9, PfGluPho inh 3.1, PHOSPHO1 block 3.4, H9c2 protect -1.8 and ALR inh -8.5.
COc1ccc(C)cc1S(=O)(=O)N1CCN(C(=O)c2ncoc2-c2cccc(F)c2)CC1 was read as M18AAP inhibitor -10.9, PfGluPho inh -14.8, PHOSPHO1 block 31.9, H9c2 protect 6.0 and ALR inh -22.3.
`O=C(CNC(=O)c1ccc2c(c1)OCO2)N/N=C/c1cc(Br)ccc1O` gave M18AAP inhibitor -2.1, PfGluPho inh -12.1, PHOSPHO1 block 32.0 and H9c2 protect 44.5.
Cc1c(N=C2NC(=O)C(CC(=O)Nc3ccccc3)S2)c(=O)n(-c2ccccc2)n1C (stereo not given) was read as M18AAP inhibitor 1.4, PfGluPho inh 0.3, PHOSPHO1 block -6.1, H9c2 protect 10.9 and ALR inh -3.2.
For CN1C(=O)C2C(c3ccc(N(C)C)cc3)NN(Cc3ccccc3)C2C1=O (stereo not given) the results were M18AAP inhibitor 9.0, PfGluPho inh 1.0, PHOSPHO1 block 20.0, H9c2 protect -3.7 and ALR inh 98.5*.
Cc1ccc(C(=O)OCC(=O)NC(=O)c2ccccc2)o1 was read as PfGluPho inh -2.1, H9c2 protect 9.6 and ALR inh -1.2.
`COc1cc(CNn2c(C)n[nH]c2=S)cc(Cl)c1OCc1ccccc1` gave M18AAP inhibitor -2.8, PfGluPho inh 51.8, PHOSPHO1 block 83.7*, H9c2 protect -5.0 and ALR inh 56.1.
`CCCCNS(=O)(=O)c1ccc2nc(SCC(=O)c3ccc(C#N)cc3)[nH]c2c1` gave M18AAP inhibitor -2.9, PfGluPho inh 13.4, PHOSPHO1 block 99.0*, H9c2 protect -6.1 and ALR inh 3.2.
For CC(C)(C)c1nnc(SCC(=O)Nc2ccc(N3CCCCC3)cc2)n1N the results were PfGluPho inh 2.5, H9c2 protect -6.4 and ALR inh 99.2*.
For COc1ccc(/C=N/NC(=O)c2ccoc2C)cc1O the results were M18AAP inhibitor -14.1, PfGluPho inh -2.9, PHOSPHO1 block 1.4, H9c2 protect -0.2 and ALR inh 99.4*.
Screening CN1CCc2cc(O)c(O)cc2C(c2ccccc2)C1 (stereo not given) returned PfGluPho inh 44.6 and H9c2 protect 54.3*.
Screening O[C@@H]1C[C@H](c2ccc(Cl)cc2)N(Cc2cccs2)C[C@H]1n1cc(C2CC2)nn1 returned PfGluPho inh 11.8 and H9c2 protect 0.3.
For CC(C)Sc1cc(Cl)nc(NC(=O)Nc2ccccc2)n1 the results were M18AAP inhibitor -4.6, PfGluPho inh 7.9, PHOSPHO1 block 24.2, H9c2 protect -8.9 and ALR inh 0.4.
`COc1ccc2c(c1OC)C(=O)N1N=C(c3ccc(O)cc3)CC21` (stereo not given) gave M18AAP inhibitor -3.8, PfGluPho inh 5.1, PHOSPHO1 block 21.6, H9c2 protect 13.1 and ALR inh 99.3*.
Cc1cc(C(=O)N2CCCC(Nc3ccc(F)cc3)C2)n(C)n1 (stereo not given) was read as M18AAP inhibitor 3.6, PfGluPho inh 24.6, PHOSPHO1 block 17.6, H9c2 protect 6.5 and ALR inh 54.5.
Screening CCN(CCC#N)c1ccc(/C=N/Nc2nc(C)cc(=O)[nH]2)c(C)c1 returned M18AAP inhibitor 4.3, PfGluPho inh 26.7, PHOSPHO1 block -7.1, H9c2 protect 6.2 and ALR inh 98.8*.
`O=C(CN(C(=O)Cn1nnc(-c2ccc(F)cc2)n1)c1cccc(F)c1)NC1CCCC1` gave M18AAP inhibitor 0.1, PfGluPho inh -7.9, PHOSPHO1 block 36.2, H9c2 protect -1.3 and ALR inh -5.0.
